Gal4-VP16 FLuc: VP16 counterscreen qHTS for inhibitors of ROR gamma transcriptional activity. Drosophila S2 Gal4-VP16 UAS-luciferase, luminescence, 20 h. Potency, µM (top dose mostly 53.6 µM), hits mostly inhibitors. actives 3.5% (n = 310,000);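 also: Gal4-VP16 expression switched on by copper sulfate through the metallothionein promoter; nearly all actives have a fitted effect of over 50% in size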
TrxR1 substrate: qHTS Assay for Substrates of Mammalian Selenoprotein Thioredoxin Reductase 1 (TrxR1): qHTS. Thioredoxin reductase 1, cytoplasmic (Rattus norvegicus), O89049. purified TrxR1 substrate turnover, NADPH consumption readout. Potency, µM (titrated, usually from 114 µM). actives 0.01% (n = 390,000); also: nearly all actives have a fitted effect of over 50% in size
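Rat TrxR1, dispensed at 90 nM, was prereduced with 400 uM NADPH (final) for 5 min at ~22 deg C, then incubated with compound 15 min before 400 uM selenite. A first-read NADPH fluorescence drop versus no-compound background flagged substrates.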
Coupling enz: qHTS Assay for Inhibitors of Fructose-1,6-bisphosphate Aldolase from Giardia Lamblia: Coupling assay counterscreen | coupling enzyme system counterscreen, AmpLite Red fluorescence | activity change, negative = inhibition, % at 58.2 µM, hits read low | actives 0.67% (n = 290,000); in the data active = activity change below about -30%
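Compounds tested against the coupling enzymes alone at 57.5 uM final; readout was AmpLite Red fluorescence (525/598 nm) after 20 min at RT.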
rTrxR1 inhibitor: qHTS Assay for Inhibitors of Mammalian Selenoprotein Thioredoxin Reductase 1 (TrxR1): qHTS; Thioredoxin reductase 1, cytoplasmic (Rattus norvegicus), O89049; recombinant rTrxR1, NADPH fluorescence consumption, selenite substrate; Potency, µM (titrated, usually from 114 µM), most hits filed as inhibitors; actives 1% (n = 390,000); also: nearly all actives have a fitted effect of over 65% in size
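Rat TrxR1 (90 nM in the dispensed reagent) was pre-reduced with 400 uM NADPH for 5 min at room temperature, then incubated with compound for 15 min. After 400 uM selenite was added, NADPH fluorescence (Ex 340/Em 450 nm) was followed for 8 min.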
GALK inh: qHTS Assay for Inhibitors of Human Galactokinase (GALK). Purified GALK, Kinase-Glo residual ATP luminescence. Potency, µM (series often up to 57.5 µM), usual class: inhibitors. actives 0.007% (n = 270,000). AID 1868, 2009
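Quantitative HTS: GALK 5 nM, ATP 35 uM, galactose 100 uM, 1 h room temperature, then luciferase-based ATP detection.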
RORg inh: qHTS for inhibitors of ROR gamma transcriptional activity | AID 2551, 2010 | Potency, µM (highest dose often 53.6 µM), actives largely listed as inhibitors | Nuclear receptor ROR-gamma (Mus musculus), P51450 | Drosophila S2 Gal4-RORgamma UAS-luciferase reporter, 20 h | actives 5.4% (n = 310,000); also: nearly all actives have a fitted effect of over 60% in size
Target sequence (P51450 whole entry, looked up, the tested form may be a part): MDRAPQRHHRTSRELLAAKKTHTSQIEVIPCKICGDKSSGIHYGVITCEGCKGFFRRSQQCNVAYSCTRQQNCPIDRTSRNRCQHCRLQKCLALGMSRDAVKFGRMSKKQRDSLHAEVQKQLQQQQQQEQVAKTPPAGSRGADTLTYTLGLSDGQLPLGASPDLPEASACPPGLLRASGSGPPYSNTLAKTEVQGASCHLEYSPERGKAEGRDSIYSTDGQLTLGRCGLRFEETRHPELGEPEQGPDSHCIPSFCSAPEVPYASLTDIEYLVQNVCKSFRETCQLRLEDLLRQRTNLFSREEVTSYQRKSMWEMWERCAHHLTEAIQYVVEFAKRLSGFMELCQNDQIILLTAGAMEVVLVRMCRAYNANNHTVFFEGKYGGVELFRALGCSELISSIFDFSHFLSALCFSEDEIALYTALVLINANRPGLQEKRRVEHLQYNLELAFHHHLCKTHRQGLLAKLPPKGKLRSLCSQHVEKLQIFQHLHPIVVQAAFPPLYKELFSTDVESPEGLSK
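Read-out: Photinus luciferase luminescence; inhibitors lower reporter signal. Insect Schneider cells with Gal4-ROR gamma fusion under metallothionein promoter, UAS reporter; 700 uM final copper sulfate induction, 20 hr, ambient temperature.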
Numbers stand for hits; i = inactive; ? = inconclusive; nt = no result given; [ ] = remark or other dose. An excerpt weighted towards active compounds, which were near 5.9% of everything screened. Unless noted, calls follow the shape of the dose curve; as a rule, active = well fitted curve in the direction sought with a large enough effect; inconclusive = small, poorly fitted or top-dose-only effect, or another doubt; inactive = no such curve, though single readings can be large; an effect the other way counts as inactive or inconclusive.

SMILES	Gal4-VP16 FLuc	TrxR1 substrate	Coupling enz	rTrxR1 inhibitor	GALK inh	RORg inh
CCn1c(SCC(=O)Nc2ccc(F)cc2)nnc1-c1cnccn1	i	i	nt	i	i	i
Cc1c(C)c2c(c(C)c1O)CCC(C)(CN1CCN(c3cc(N4CCCC4)nc(N4CCCC4)n3)CC1)O2 (stereo not drawn)	nt	nt	nt	i	nt	nt
Cc1ccc(C(=O)NCC(=O)OC(C)C(=O)Nc2ccc(N(C)C)cc2)cc1C (stereo not drawn)	i	i	i	i	i	i
COc1ccccc1C(=O)N1C(CC(=O)Nc2ccc(C)c(C)c2)C(=O)NC2CCCCC21 (stereo not drawn)	i	i	nt	i	i	i
Cc1cccc(N2CCN(C(=O)C3CCC(CNS(=O)(=O)c4cccs4)CC3)CC2)c1C (stereo not drawn)	11µM	i	i	i	i	?
C=C(C)COc1ccc(-c2n[nH]c(C)c2-c2ccc(OC)c(OC)c2)c(O)c1	7.1µM	i	i	i	i	1.4µM
CCCN1CCN(S(=O)(=O)c2ccc(-c3cc(C)no3)s2)CC1	i	i	i	i	i	i
CC1CCC(NC(=O)C2c3ccccc3C(=O)N2Cc2cccs2)CC1 (stereo not drawn)	?	i	i	i	nt	i
Cc1cccc(N(C)S(=O)(=O)c2cc3c(cc2Cl)NC(=O)CO3)c1	nt	i	nt	i	nt	nt
COc1cccc(NC(=O)Cn2c(=O)n(Cc3nc(-c4ccccc4)no3)c(=O)c3ccccc32)c1	nt	i	nt	i	nt	nt
COc1ccc(NCc2nc3ccccc3n2CCOc2ccccc2)cc1	i	i	i	i	i	16µM
Cc1cccc2cc(C#N)c(NCc3ccccc3)nc12	7.1µM	i	-44	i	i	5.6µM
CC(NC(=S)Nc1ccccc1C(F)(F)F)C1CC2CCC1C2 (stereo not drawn)	10µM	i	i	i	i	3.2µM
CCOC(=O)[C@@H](N)CS	i	nt	nt	nt	nt	i[10 µM]
Cc1c(Cl)cccc1NC(=S)N1CCCCCC1	?	i	i	i	i	14.1µM
O=c1cc(-c2ccccc2Cl)oc2c(NS(=O)(=O)c3cc(Cl)cc(Cl)c3O)ccc(O)c12	5µM	i	i	i	nt	?
COc1cccc(C(=O)NC(=S)Nc2ccc(N3CCCC3)cc2)c1	8.9µM	i	i	i	i	2µM
CCN(CC)S(=O)(=O)c1ccc2[nH]cc(C(=O)NCCC3=CCCCC3)c(=O)c2c1	5µM	i	i	i	i	10µM
CCN(CC)S(=O)(=O)c1cccc(C(=O)Nc2sc3c(c2C#N)CCC(C)C3)c1 (stereo not drawn)	nt	i	nt	i	nt	nt
O=C(CN1CCCc2ccccc21)N/N=C/c1c(O)ccc2ccccc12	0.79µM	i	i	i	i	1.3µM
CCOC(=O)CC(NC(=O)CCc1c(C)nc2c(-c3ccccc3)c(C)nn2c1C)c1ccc(OC(C)C)cc1 (stereo not drawn)	nt	i	nt	i	nt	nt
CN(C)c1nc(NCc2ccccc2)nc(N/N=C/c2ccc(Cl)cc2Cl)n1	i	i	i	i	i	2.2µM
CC(C)OCCCNC(=O)c1nn(C)c2c1CSc1ccccc1-2	nt	i	nt	i	nt	nt
CCOC(=O)Cc1cc(=O)[nH]c(Nc2nc3ccccc3o2)n1	16µM	i	i	i	i	10µM
CCOc1cc(CNc2ccc(O)cc2)ccc1OCc1ccc(Cl)cc1	nt	i	nt	50µM	nt	nt
Oc1ccc(NCc2ccccc2OCc2ccc(Cl)cc2)cc1	nt	i	nt	79µM	nt	nt
Cc1ccc(NC(=S)Nc2ccc(OC(F)F)c(Cl)c2)cc1Cl	?	i[0.457 µM]	i	i	i	13µM
COCCn1c(=O)c(-c2cccc(C#N)c2)nc2cnc(Oc3cccc(Cl)c3)nc21	i	nt	i	nt	nt	i
S=C(NCCOCCOCCNC(=S)Nc1ccccc1)Nc1ccccc1	?	i	i	i	i	5.01µM
